# Measurements: PubChem BioAssay (Tox21)
# Unmarked numbers belong to inactive results. Entries that show only a call come without a potency. Activity calls are given as the source filed them. Calls follow the shape of the full dose curve.
# Test: qHTS assay to identify small molecule agonists of the sonic hedgehog signaling (Shh) pathway (AID 1259368);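 also: NIH/3T3-derived 3T3Gli1-Luc cells carrying a stable Gli1-driven firefly luciferase reporter; nearly all actives have a fitted effect of over 15% in size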
# Conditions: NIH/3T3 Gli1-Luc reporter, luciferase, 24 h; series mostly up to 92.4 µM
# Text: National Center for Advancing Translational Sciences [NCATS]
# NIH Chemical Genomics Center [NCGC]
# U.S. Environmental Protection Agency [EPA]
# National Institutes of Environmental Health Sciences [NIEHS]
# National Toxicology Program [NTP]
# The sonic hedgehog (Shh) pathway is essential for normal embryonic development. Dysregulation of the Shh pathway can cause severe developmental defects in organs. Therefore chemicals that interfere with the pathway are potential developmental toxicants. A cell line designated 3T3Gli1-Luc (DMB/OARSA/CFSAN/FDA, Laurel, MD), a NIH/3T3 derived clone containing stably integrated Gli1-Luc reporter is used to detect chemical interference of the Shh pathway, by changes in the expression of the firefly Luc gene under the control of the Gli1 transcriptional response element. This cell line was used to screen Tox21 libraries for identifying and prioritizing the potential developmental toxicants that interfere Shh pathway.
# 3T3 Gli1-Luc cells were dispensed at 2,000 per well in 5uL of culture medium into white solid bottom 1536-well plates (Greiner Bio-One, Monroe, NC) using a Multidrop Combi (Thermo Scientific, Waltham, MA) dispenser. The assay plates were incubated at 37 C and 5% CO2 for 4hr, and then 23nL of compounds dissolved in DMSO and positive control were transferred using a Pintool station (Wako, San Diego, CA). The assay plates were incubated at 37C and 5% CO2 for 24hr. For luciferase read, 4uL of Amplite Luciferase reporter gene assay reagent (AAT Bioquest, Inc. Sunnyvale, CA) was added to each well of the assay plates using Flying Reagent Dispenser (FRD, Aurora Discovery, San Diego, CA) and incubated at room temperature for 30min. The luminescence signal was measured using a ViewLux plate reader (Perkin Elmer, Shelton, CT).
Structure (SMILES),Potency,activity change
Cc1cccc(N(C)C)c1,inactive,–
CC(C)OC(=O)c1cc(C(=O)OC(C)C)cc([N+](=O)[O-])c1,inactive,–
CCCCOC(=O)C(C)CC (stereo not given),inactive,–
CCN(CC)CCCN(c1ccccc1)C1Cc2ccccc2C1,inactive,–
Brc1ccccc1-c1ccccc1,inactive,–
O=C1OC(=O)c2cccc3cccc1c23,inactive,–
COc1cc(C(C)C)c2c(c1)S(=O)(=O)N(COc1cc(=O)n3cccc(OCCN4CCCCC4)c3n1)C2=O,–,"1.72% [at 18.9 µM, stronger effect = higher value]"
O=c1cccc[nH]1,inactive,–
c1ccc(Sc2ccccc2)cc1,inactive,–
C=CC(C)(CCC=C(C)C)OC(=O)/C=C/c1ccccc1 (stereo not given),inactive,–
CN1CCN(C2Cc3ccccc3Sc3ccc(Cl)cc32)CC1 (stereo not given),inactive,–
C[C@@H]1CC[C@H]2C(C)(C)[C@H]3C[C@@]12CC[C@@]3(C)O,inactive,–
NC(=O)c1ccccc1N,inactive,–
COc1ccc2sc(C(=O)Nc3nnn[nH]3)c(OC(C)C)c2c1,inactive,–
CC1CCCCN1CCCOC(=O)c1ccc(OC2CCCCC2)cc1 (stereo not given),inactive,–
CN(C)CCOC(c1ccccc1)c1ccccc1 (tested in a mixture with another compound),inactive,–
Cc1ccc(CCn2c3c(c4cc(Cl)ccc42)CN(C)CC3)cn1,inactive,–
CCN=C1C=CC(=C(c2ccc(N(CC)CC)cc2)c2ccc(N(CC)CC)cc2)c2ccccc21,inactive,–
CCCCCCOc1cc(C)c(O)c(C)c1C,inactive,–
O=C1c2c(O)ccc(O)c2C(=O)c2c(NCCNCCO)ccc(NCCNCCO)c21,inactive,–

Structure (SMILES),Potency,activity change
Cc1cc2c(C(C)C)c(O)c(O)c(C=O)c2c(O)c1-c1c(C)cc2c(C(C)C)c(O)c(O)c(C=O)c2c1O,inactive,–
CCCCCCCCCCCCCCCC,inactive,–
CCCCOc1ccc(C(=O)CCN2CCCCC2)cc1,inactive,–
CC1(C)C(=O)N(Br)C(=O)N1Br,inactive,–
CC1CCCCC1,inactive,–
CCOC(=O)N1CCC(=C2c3ccc(Cl)cc3CCc3cccnc32)CC1,inactive,–
CN(C)c1ccc(N=Nc2ccccc2C(=O)O)cc1,inactive,–
CC(COC(=O)c1ccccc1)OC(=O)c1ccccc1 (stereo not given),inactive,–
CC(C)=CCCC(C)CCOC(=O)C(C)C (stereo not given),inactive,–
CC(C)(C)c1n[nH]c(=O)n(N)c1=O,inactive,–
O=CC1CC1,inactive,–
CC(=O)Oc1ccc(C2(c3ccc(OC(C)=O)cc3)Oc3ccccc3NC2=O)cc1,inactive,–
Cc1c(-c2ccc(O)cc2)n(Cc2ccc(OCCN3CCCCCC3)cc2)c2ccc(O)cc12,inactive,–
CCCCCCCCCCCCCCCCCO,–,"-2.43% [at 18.9 µM, stronger effect = higher value]"
COC(=O)CC#N,inactive,–
Cn1cccc1,inactive,–
CC(C)N=C(N)/N=C(\N)Nc1ccc(Cl)cc1,inactive,–
CC(C)(c1cc(Br)c(OCCO)c(Br)c1)c1cc(Br)c(OCCO)c(Br)c1,inactive,–
CCCCCCCCC(C)=O,inactive,–
CCN(CC)c1ccc(N)cc1,inactive,–
